Source: PubChem BioAssay AID1053205 (Broad Institute, 2014)
Measured potencies and affinities stand elsewhere. Records with an inconclusive call do not appear. The source made the active and inactive calls.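 The calls were made as follows: active = compounds lowering the FRET ratio whose fitted half-maximal concentration is at most twice their top tested dose; inconclusive = flat partial drop between 30 and 70 percent, or bad fit; inactive = the rest.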

molecular target: Voltage-dependent L-type calcium channel subunit alpha-1D (Homo sapiens) (UniProt Q01668); assay: disruptors of CaV1.3 IQ/ICDI domain association – cell-based, HEK293, YFP-IQ/CFP-ICDI FRET, cherry-picks, dose response (AID 1053205); details: HEK293 YFP-IQ/CFP-ICDI FRET ratio, 10 min; series mostly up to 35 µM;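 also: 0% = median of neutral control wells and -100% = median of positive control wells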
Sequence (Q01668 whole entry, looked up, the tested form may be a part): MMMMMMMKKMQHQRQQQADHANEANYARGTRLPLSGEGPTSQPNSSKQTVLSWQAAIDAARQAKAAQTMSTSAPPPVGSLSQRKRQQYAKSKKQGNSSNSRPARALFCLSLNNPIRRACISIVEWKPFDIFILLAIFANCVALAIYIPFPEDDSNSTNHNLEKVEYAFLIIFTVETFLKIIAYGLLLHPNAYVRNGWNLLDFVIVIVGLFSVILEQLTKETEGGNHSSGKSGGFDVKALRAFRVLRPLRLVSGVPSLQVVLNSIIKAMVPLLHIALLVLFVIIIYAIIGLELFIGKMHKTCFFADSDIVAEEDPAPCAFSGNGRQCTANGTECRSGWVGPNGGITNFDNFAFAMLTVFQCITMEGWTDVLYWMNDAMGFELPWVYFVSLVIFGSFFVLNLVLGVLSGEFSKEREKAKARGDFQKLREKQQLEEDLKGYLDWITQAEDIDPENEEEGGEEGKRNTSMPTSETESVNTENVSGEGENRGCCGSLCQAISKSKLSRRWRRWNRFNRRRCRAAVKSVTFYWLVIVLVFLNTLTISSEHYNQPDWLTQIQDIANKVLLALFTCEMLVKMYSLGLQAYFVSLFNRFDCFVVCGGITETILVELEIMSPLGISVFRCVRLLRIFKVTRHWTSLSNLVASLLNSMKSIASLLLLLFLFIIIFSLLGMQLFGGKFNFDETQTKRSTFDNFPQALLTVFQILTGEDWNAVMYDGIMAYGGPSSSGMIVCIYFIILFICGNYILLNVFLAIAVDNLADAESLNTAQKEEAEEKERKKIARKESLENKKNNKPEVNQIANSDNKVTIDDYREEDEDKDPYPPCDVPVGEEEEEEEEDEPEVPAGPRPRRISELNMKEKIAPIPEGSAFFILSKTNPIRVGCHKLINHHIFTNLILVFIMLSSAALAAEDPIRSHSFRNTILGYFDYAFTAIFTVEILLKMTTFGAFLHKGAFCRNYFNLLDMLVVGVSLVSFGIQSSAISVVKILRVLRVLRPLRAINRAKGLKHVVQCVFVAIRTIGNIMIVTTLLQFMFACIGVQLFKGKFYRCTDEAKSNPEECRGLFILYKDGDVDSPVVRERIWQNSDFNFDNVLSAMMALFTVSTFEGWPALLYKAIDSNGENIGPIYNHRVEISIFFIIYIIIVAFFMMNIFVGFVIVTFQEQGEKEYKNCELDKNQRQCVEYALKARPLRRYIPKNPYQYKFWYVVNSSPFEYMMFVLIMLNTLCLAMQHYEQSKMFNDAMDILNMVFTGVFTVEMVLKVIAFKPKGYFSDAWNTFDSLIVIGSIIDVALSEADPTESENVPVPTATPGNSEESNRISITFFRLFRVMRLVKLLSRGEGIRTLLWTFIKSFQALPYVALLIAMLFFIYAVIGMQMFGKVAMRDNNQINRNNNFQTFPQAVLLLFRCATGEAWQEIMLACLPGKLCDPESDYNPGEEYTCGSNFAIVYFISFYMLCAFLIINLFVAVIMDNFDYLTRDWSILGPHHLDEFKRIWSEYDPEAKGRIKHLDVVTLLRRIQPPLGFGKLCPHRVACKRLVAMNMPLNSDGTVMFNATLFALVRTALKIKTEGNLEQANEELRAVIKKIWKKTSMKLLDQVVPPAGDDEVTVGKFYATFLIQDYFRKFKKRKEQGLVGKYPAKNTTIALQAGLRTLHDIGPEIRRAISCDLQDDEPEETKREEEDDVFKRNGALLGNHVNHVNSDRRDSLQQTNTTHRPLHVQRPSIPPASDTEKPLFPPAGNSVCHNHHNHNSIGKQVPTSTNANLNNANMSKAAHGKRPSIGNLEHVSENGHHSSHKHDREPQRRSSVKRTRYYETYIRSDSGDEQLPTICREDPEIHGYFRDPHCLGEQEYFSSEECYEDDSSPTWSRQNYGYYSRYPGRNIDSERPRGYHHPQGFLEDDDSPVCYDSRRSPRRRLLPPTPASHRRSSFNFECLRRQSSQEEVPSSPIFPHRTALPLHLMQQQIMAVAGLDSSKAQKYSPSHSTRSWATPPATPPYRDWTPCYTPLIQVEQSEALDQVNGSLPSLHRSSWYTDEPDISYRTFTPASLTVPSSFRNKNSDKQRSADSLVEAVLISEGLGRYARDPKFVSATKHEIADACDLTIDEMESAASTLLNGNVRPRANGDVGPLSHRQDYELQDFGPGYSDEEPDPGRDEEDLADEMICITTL

outcome, inactive:
COc1ccc(S(=O)(=O)N2CCCC2CNC(=O)C(=O)NC2CCCC2)cc1 (configuration not stated)
N#CC1=C(N)Oc2cc(N)ccc2C1c1ccc(F)cc1F (configuration not stated)
N#Cc1ccc(OCC(=O)OCC(=O)N2CCc3ccccc32)cc1
O=C(c1ccccc1)N1CCN(c2ccc(NCc3ccc4c(c3)OCO4)cc2)CC1
Cn1nc(-c2ccc(Cl)cc2)c2cc(C(=O)N3CCN(c4ccccc4)CC3)sc21
COc1ccc(C(=O)Oc2cc(N)n(S(=O)(=O)c3ccccc3)n2)cc1
N#Cc1c2ccc(OCC(N)=O)cc2n2ccccc12
CC1CC(C)CN(CCCNC(=O)CCC(=O)N2CC(C)Oc3ccccc32)C1 (configuration not stated)
CC(=O)c1sc(N/N=C\c2ccc(N(C)C)cc2)nc1C
Nn1c(SCC(=O)N2CCCC2)nnc1-c1cccs1
CCOC(=O)c1cc(-c2ccccc2)sc1NC(=O)CSc1nnc(N)s1
Cn1cnc(S(=O)(=O)Nc2ccc(OC(F)(F)F)cc2)c1
Cc1ccc(S(=O)(=O)CCC(=O)OCC(=O)Nc2cccc(S(=O)(=O)N3CCCCC3)c2)cc1
O=C(CCc1c[nH]c2ccccc12)OCC(=O)c1ccccc1
CCCOc1ccccc1/C=C1\SC(N)=NC1=O
O=C(c1cccc(Cl)c1)N1CCC(=O)N(C(COCc2ccccc2)Cc2ccccc2)CC1 (configuration not stated)
Cc1cc(CNC(=O)c2ccc3c(c2)OCO3)c2ccccc2n1
O=C(NNc1cc(N2CCCC2)nc(N2CCCC2)n1)c1ccc([N+](=O)[O-])cc1
Cn1cc(C(c2ccccc2OCC(=O)O)c2cn(C)c3ccccc23)c2ccccc21
CC1(C)CC(=O)C2=C(C1)OC(N)=C(C#N)[C@@H]2c1ccccc1[N+](=O)[O-]
CCc1nc2ccc(C(=O)NCCc3c[nH]c4ccccc34)cn2c1N(C=O)CCC(C)C
N#CC(C#N)=C1C=CC=CN1/C(=C\c1ccccc1)C(=O)c1cccs1
N#Cc1ccc(/C=C\c2nccc3c2[nH]c2ccccc23)cc1
O=c1[nH]c(Nc2ccccc2Cl)cc2ccccc12
CC/C(C)=N\Nc1nc(-c2cc3cc(OC)ccc3oc2=O)cs1
NC(=O)c1c(NC(=O)Cc2ccccc2)sc2c1CCN(Cc1ccccc1)C2
Cc1noc(C)c1-c1ccc(C(=O)NCCc2ccccc2)c2occc12
O=C(/C=C/c1ccccc1)C1=C(O)C(=O)N(CCO)C1c1ccc2c(c1)OCO2 (configuration not stated)
CC(=O)N=c1c(C#N)cc2c(=O)n3ccccc3nc2n1CCCOC(C)C
Cc1oc(/N=C/c2ccc(O)cc2O)c(C#N)c1C
[O-]/[N+](=C/c1ccccc1)c1ccccc1
O=C(O)c1cccc(NC(=O)c2cn(-c3ccccc3)nc2-c2cccc(Br)c2)c1
O=c1[nH]c(=O)c2nc(-c3ccc(Cl)cc3)cnc2[nH]1
Cc1ccc(-n2nnnc2CNC(=O)C(=O)c2c[nH]c3ccccc23)cc1C
S=c1[nH]c2ccc(Cc3ccc4[nH]c(=S)[nH]c4c3)cc2[nH]1
N#Cc1c2ccc(O)cc2n2ccccc12

FRET change, negative = inhibition, inactive:
N#C/C(=C\c1ccc(N2CCOCC2)o1)C(=O)NCCc1ccccc1 166% [at 8 µM]
